Assay [1] is described as follows: NCI Yeast Anticancer Drug Screen. Data for the rad50 strain (AID 155).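 Also: 0% = growth of vehicle-only cultures of the same strain.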 The conditions noted are these: S. cerevisiae rad50 strain growth inhibition; at 50.0 µM; active compounds read high. In short, it runs like this:
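Growth of the mutant yeast was measured after compound exposure and referenced to vehicle-treated cultures.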

Assay [2] can be described thus: NCI Yeast Anticancer Drug Screen. Data for the mec2-1 strain (AID 157). The conditions noted are these: S. cerevisiae mec2-1 strain, at 50.0 µM, active compounds read high. The gist of the method:
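Compounds were applied to mec2-1 yeast cells. Their growth was then compared with that of vehicle-treated cultures to give growth inhibition.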

Assay [3] is described as follows: NCI Yeast Anticancer Drug Screen. Data for the sgs1 mgt1 strain (AID 161).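 Also: 0% = growth of cultures given vehicle only.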 The conditions noted are these: S. cerevisiae sgs1 mgt1 strain, at 50.0 µM, active compounds read high. In short, it runs like this:
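This yeast growth screen uses a strain with defined DNA-repair lesions; compound-treated growth is compared with vehicle-treated growth.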

Assay [4] can be described thus: NCI Yeast Anticancer Drug Screen. Data for the cln2 rad14 strain (AID 165).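 Also: 0% = growth equal to vehicle treated cultures.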 The conditions noted are these: S. cerevisiae cln2 rad14 strain, at 50.0 µM, active compounds read high. In short, it runs like this: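 Strain: cln2 rad14 yeast, altered in cell cycle control and DNA damage repair. Read-out: growth inhibition vs vehicle.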
Assay [5] is described as follows: NCI Yeast Anticancer Drug Screen. Data for the bub3 strain (AID 167). As to conditions: S. cerevisiae bub3 mutant strain, at 50.0 µM, active compounds read high. The gist of the method:
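Whole-cell yeast assay. The mutant strain was incubated with compounds, and growth inhibition was determined by comparison with vehicle-treated cells.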

The nature of assay [6]: NCI Yeast Anticancer Drug Screen. Data for the mlh1 rad18 strain (AID 175). The conditions noted are these: S. cerevisiae mlh1 rad18 strain growth inhibition; at 50.0 µM; active compounds read high. In short, it runs like this: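 A repair-deficient yeast strain is exposed to test compound, and growth is scored relative to vehicle-treated controls.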

Compounds without any hit were thinned out: in the full panel of roughly 79,000, 15% have a hit. A number with no mark means an inactive call. Activity calls are given as the source filed them. Rule as the data show it: active = growth inhibition above about 70%; inactive = the rest.

`O=C(O)CC1=C(c2ccccc2)C(O)(c2ccccc2)CC1=O` (stereo unspecified): the growth inhibition in assay [1] is 4.75%; in assay [2] it was 15.3%; in assay [3], 7.05%; in assay [4], -27.9%; in assay [5], 11.2%; in assay [6] it was -11.1%.
`CCCOC(=O)c1ccnc(C(=O)OCCC)c1`: the growth inhibition in assay [1] is 4.85%; in assay [2], 4.85%; in assay [3] it was -1.2%; in assay [4], -16.2%; in assay [5], -9.9%; in assay [6], -13.6%.
For the molecule `CC(O)CN1CCCC1` (stereo unspecified), the growth inhibition was 5.75% in assay [1]; -21.9% in assay [2]; -4% in assay [3]; 6.2% in assay [4]; 0.6% in assay [5]; 9.35% in assay [6].
Regarding `C/C=C\c1ccc2oc(-c3ccc4c(c3)OCO4)c(C)c2c1`, the growth inhibition in assay [1] is 3.2%; in assay [2] it was 9.9%; in assay [3] it was 6.15%; in assay [4], -57.8%; in assay [5] it was -4.6%; in assay [6], -11.3%.
Take `O=[N+]([O-])c1ccc(-c2csc(Nc3ccccn3)n2)o1`: the growth inhibition in assay [1] is 81.1% (active); in assay [2], 38.3%; in assay [3], 84.7% (active); in assay [4], 31.4%; in assay [5], 40.8%; in assay [6], 92.5% (active).
In the case of `c1ccc(P(CCNCCP(c2ccccc2)c2ccccc2)c2ccccc2)cc1`, the growth inhibition in assay [1] is -16%; in assay [2], 11.8%; in assay [3] it was 8.6%; in assay [4], 10.3%; in assay [5], 2.25%; in assay [6] it was 6.75%.
For the molecule `CCOC(=O)c1ccc(-c2cccs2)[nH]1`, the growth inhibition in assay [1] is -35.3%; in assay [2], -1.25%; in assay [3], 3.95%; in assay [4], -1.25%; in assay [5] it was 27%; in assay [6], -11.9%.
`COc1cccc(CN2C(=O)NC(C)(C)C2O)c1` (stereo unspecified): the growth inhibition was -12.2% in assay [1]; 28.4% in assay [2]; 10.3% in assay [3]; -5.75% in assay [4]; 11.6% in assay [5]; 10.2% in assay [6].
For the molecule `CCC[C@H](C)[C@H]1NC(=O)[C@@H](NC(=O)[C@@H](CC(C)C)N(C)C(=O)C2CCCN2C(=O)[C@H](C)O)[C@@H](C)OC(=O)[C@H](CC(C)C)N(C)C(=O)[C@@H]2CCCN2C(=O)[C@H](CC(C)C)NC(=O)[C@@H](C)C(=O)[C@H](C(C)C)OC(=O)C[C@@H]1O` (stereo partly specified), the growth inhibition in assay [1] was 21.2%; in assay [2], 9.35%; in assay [3], -5.9%; in assay [4], 26.3%; in assay [5], -20.9%; in assay [6], -54%.
Take `COc1cc2nc(Sc3c([N+](=O)[O-])ncn3C)[nH]c2cc1OC`: the growth inhibition in assay [1] was -41.6%; in assay [2], -33.3%; in assay [3], -30%; in assay [4], -23%; in assay [5] it was -43.5%; in assay [6] it was -46%.
Regarding `CC12CCC(CC1)C(C)(C)N=C(N)S2`, the growth inhibition is -3.1% in assay [1]; -10.8% in assay [2]; -2.75% in assay [3]; -18% in assay [4]; -11.2% in assay [5]; -20% in assay [6].
Regarding `Cn1cnc(N)c(N=O)c1=O`, the growth inhibition in assay [1] was -0.1%; in assay [2] it was 8.65%; in assay [3], 10.1%; in assay [4], 18.7%; in assay [5], -9.75%; in assay [6], 6%.
For `CC(=O)OC(C(=O)O)C(OC(C)=O)C(OC(C)=O)C(=O)O` (stereo unspecified), the growth inhibition in assay [1] is 21.5%; in assay [2] it was 19.2%; in assay [3], 13.8%; in assay [4] it was -5.85%; in assay [5], 5.7%; in assay [6], 8.4%.
For `CC(=O)NC1CCC2CCCCC2C1` (stereo unspecified), the growth inhibition was 15.7% in assay [1]; -3.15% in assay [2]; -8.75% in assay [3]; -61% in assay [4]; 32.1% in assay [5]; -17.9% in assay [6].
Turning to `CC(=O)Nc1ccc(-c2nnc(SCC(=O)Nc3ccccc3)o2)cc1`, the growth inhibition is 2.3% in assay [1]; 6.8% in assay [2]; -4.95% in assay [3]; -1.8% in assay [4]; -14.6% in assay [5]; -8.55% in assay [6].
Take `Cc1cc(C(=O)O)c2c([nH]1)c(C)cc1nc3ccccc3c12`: the growth inhibition in assay [1] was 12.6%; in assay [2] it was 5.65%; in assay [3] it was -10%; in assay [4] it was 12.1%; in assay [5], 4.95%; in assay [6], -19.2%.
With `O=C(/C=C/c1ccccc1)c1ccc(Oc2ccccc2)cc1`, the growth inhibition in assay [1] was -13.2%; in assay [2] it was -12.8%; in assay [3], -12.9%; in assay [4], -39.5%; in assay [5] it was 7.5%; in assay [6], -14.8%.
Take `NC(C(=O)O)C1C=CCCC1` (stereo unspecified): the growth inhibition in assay [1] was -25.4%; in assay [2], -3.4%; in assay [3], -30.8%; in assay [4] it was -57.3%; in assay [5], -27.2%; in assay [6], 6.85%.
For the molecule `COc1cc(Cl)ccc1NC(=O)Oc1ccc(C=O)cc1OC`, the growth inhibition in assay [1] is 3.8%; in assay [2], 10.2%; in assay [3] it was 6.75%; in assay [4] it was 9.85%; in assay [5] it was 17.9%; in assay [6] it was 10.8%.
Turning to `N#CC1C=CN(Cc2ccccc2)C=C1C(=O)c1ccccc1` (stereo unspecified), the growth inhibition in assay [1] was -1.5%; in assay [2] it was -3.9%; in assay [3], -5.85%; in assay [4], 2.55%; in assay [5], 7.6%; in assay [6], 5.2%.
As to `CC(=N/Nc1ccc([N+](=O)[O-])cc1[N+](=O)[O-])/C(C)=C/C1C=CCCC1(C)C` (stereo unspecified), the growth inhibition in assay [1] is 21.2%; in assay [2], -2.75%; in assay [3], 8.5%; in assay [4], 3%; in assay [5], 16.1%; in assay [6], 6.65%.

For the origin of these results see PubChem BioAssay (NCI).
